Only some compounds are listed: those with a hit (about 19% of all), similar ones and a draw of the others.
SW480 rereplic: A quantitative high throughput screen for small molecules that induce DNA re-replication in SW480 colon adenocarcinoma cells. SW480 DNA re-replication, Hoechst DNA content imaging, 48 h. Potency, µM (titrated, usually from 46.1 µM), without a hit: at the top dose re-replication activation, hits mostly activators. 1.8% of 340,000 active. AID 624297, 2012; further: potency means the concentration at half of the fitted maximal effect; % of control where 0% means no effect; nearly all actives have a fitted effect of over 55% in size
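Hoechst fluorescence of nuclei (405 nm excitation, 500-530 nm emission) measured by plate-scanning imager after 48 hr compound exposure at 37 C; re-replication scored as increased number of nuclei with elevated intensity.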
DT40 TDP1 no CPT: qHTS for Inhibitors of human tyrosyl-DNA phosphodiesterase 1 (TDP1): qHTS in cells in absence of CPT; 15% of 420,000 active; DT40 Tdp1-/- hTDP1 cells, no CPT, ATP luminescence, 48 h; Potency, µM (highest dose often 46.2 µM), without a hit: at the highest dose activity change, negative = growth inhibition, usual class: inhibitors; further: potency means the concentration at half of the fitted maximal effect; on the % scale 0 is the no-effect control and ±100 the full control effect; nearly all actives have a fitted effect of over 55% in size
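Readout: luminescence from CellTiter-Glo after 30 min in the dark at RT. Cells: DT40 Tdp1-/- with stable hTDP1, 400/well. Exposure: compounds alone, ≥48 hr, 37 °C.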
BCR signal inh: qHTS Assay to Find Inhibitors of Chronic Active B-Cell Receptor Signaling | 0.05% of 340,000 active | AID 493014, 2011 | Potency, µM (titrated, usually from 46.1 µM), for the others: top-dose activity change, negative = inhibition, hits mostly inhibitors | ABC-DLBCL IkBa-CBG/CBR reporter, luminescence ratio, 4 h; active means well fitted inhibition curve with a large enough effect in the signal ratio, with a control signal flat, not every such curve was filed as active; inconclusive means small, poorly fitted or top-dose-only effect, or effect the other way, or a change in a side signal; the % refers to the signal ratio;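 further: potency means the concentration at half of the fitted maximal effect; plate controls were basal doxycycline-induced cells for no effect and cells given 10 µM MG132 for full effect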
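TMD8 ABC-DLBCL cells carrying doxycycline-inducible green luciferase fused to IkappaBalpha plus unfused red luciferase were exposed to compounds (up to 46 uM) for 4 hrs at 37C. Activity came from the overlap-corrected green/red luminescence ratio.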
IL1B secr inh: qHTS for Inhibitors of Inflammasome Signaling: IL-1-beta AlphaLISA Primary Screen; THP-1 LPS/ATP IL-1B secretion, AlphaLISA, 16 h; hits give low values; activity change, % at 57.5 µM; 4.7% of 360,000 active; in the data active means activity change below about -50%; inconclusive means mostly about -30% to -49%; further: on the % scale 0 is the no-effect control and ±100 the full control effect
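THP-1 cells pretreated 1 hr with compounds (up to 57.5 uM final), then stimulated with LPS (250 ng/mL final) plus ATP (1.25 mM final); secreted IL-1B measured by AlphaLISA after 16 hr, decreased signal indicating inhibition.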
MCF10A rereplic: A quantitative high throughput screen for small molecules that induce DNA re-replication in MCF 10a normal breast cells. Potency, µM (highest dose often 46.1 µM), for the others: at the highest dose activity, positive = re-replication, hits mostly activators. MCF 10A DNA re-replication, Hoechst nuclear intensity, 48 h. 2.9% of 350,000 active; further: potency means the concentration at half of the fitted maximal effect; % of control where 0% means no effect; nearly all actives have a fitted effect of over 50% in size
DT40 TDP1 CPT: qHTS for Inhibitors of human tyrosyl-DNA phosphodiesterase 1 (TDP1): qHTS in cells in presence of CPT; 12% of 420,000 active; chicken DT40 Tdp1-/-;hTDP1 cells + 20 nM CPT, ATP luminescence, 48 h; AID 686979, 2013; Potency, µM (highest dose often 46.2 µM), without a hit: at the highest dose activity change, negative = growth inhibition, usual class: inhibitors; further: potency means the concentration at half of the fitted maximal effect; on the % scale 0 is the no-effect control and ±100 the full control effect; nearly all actives have a fitted effect of over 55% in size
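Chicken DT40 Tdp1-/- cells stably complemented with human TDP1 were seeded at 400 cells/well in medium containing 20 nM camptothecin, exposed to pin-transferred compounds, and grown at 37 °C for at least 48 hr. Viability was read as ATP luminescence.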
* = called active by the depositor; ? = inconclusive; · = no result shown; [ ] = remark or other dose. Unless noted, the call rests on the fitted dose curve; in most records, active means well fitted curve in the direction sought with a large enough effect; inconclusive means small, poorly fitted or top-dose-only effect, or another doubt; inactive means no such curve, though single readings can be large; an effect the other way counts as inactive or inconclusive.

SMILES	SW480 rereplic	DT40 TDP1 no CPT	BCR signal inh	IL1B secr inh	MCF10A rereplic	DT40 TDP1 CPT
O=C(NNC(=S)Nc1cccc(C(F)(F)F)c1)c1ccncc1	·	-4%	·	-5	·	4%
COc1cccc(-c2csc(N3CCN(C(=O)Nc4ccc(Cl)cc4)CC3)n2)c1	29%	?	?	?	21%	?
COc1ccc(C(=O)OCc2cc(=O)n3nc(C4CC4)sc3n2)cc1OC	·	-15%	·	·	·	-18%
Cc1cccc(NC(=O)N2C3CCCC2CC(NC(=O)C2CC2)C3)c1 (stereo unspecified)	9%	-8%	-5%	-13	9%	4%
COCOCCn1cc(CN2CCS(=O)(=O)N(Cc3ccc(-c4ccc(F)nc4)cc3)C(C)C2=O)nn1 (stereo unspecified)	·	-19%	·	12	·	-1%
Cc1ccc(C(C)C)c(OCCNCCc2ccccc2)c1	?	23µM*	2%	-91*	13µM*	?
CC(OC(=O)c1cc(=O)[nH]c2ccccc12)C(=O)Nc1ccccc1F (stereo unspecified)	-5%	-8%	0%	0	-1%	-8%
Cc1ccc2oc3c(c(=O)c2c1)C(c1ccccc1F)N(CCCN1CCOCC1)C3=O (stereo unspecified)	·	18µM*	·	·	·	?
CC1CCN(Cc2c(O)ccc3c(=O)c(-c4cccc(Cl)c4)c(C(F)(F)F)oc23)CC1	·	20%	·	·	·	1%
Cc1ccc(NC(=O)C2CCN(S(=O)(=O)c3ccc4c(c3)CCCN4C(=O)C3CCC3)CC2)cc1	·	?	·	·	·	16µM*
CC(=O)C1=C(c2ccc(Cl)c(Cl)c2)N(C(C)=O)n2cnnc2S1	·	2.9µM*	?	·	·	2.6µM*
O=S(=O)(Nc1ccc(-c2ccc3nncn3n2)cc1)c1ccccc1Cl	-6%	-10%	?	8	-10%	?
CCOc1ccc(NC(=O)Cn2nnc(-c3ccccc3NC(=O)CC)n2)cc1	-1%	16µM*	0%	27	19%	?
Cc1ccccc1Nc1c(-c2cccnc2)nc2ccc(Br)cn12	-8%	?	12%	?	0%	15µM*
CCOC(=O)C1=C(COC(=O)CCOc2ccc(C)cc2)NC(=O)NC1C (stereo unspecified)	?	5.8µM*	?	?	18µM*	6.5µM*
COc1cc(NC(=O)CN2C(=O)C(c3ccccc3)=NC23CCCCCC3)cc(OC)c1	2%	-37%	?	?	-7%	-23%
COc1ccc(C(C(=O)NC(C)(C)C)N(Cc2cccnc2)C(=O)CCC(=O)Nc2cc(C)on2)cc1 (stereo unspecified)	-2%	-15%	0%	7	-3%	9%
CN(C)c1ccc(CN(Cc2ccco2)C(=O)COc2ccc(F)cc2)cc1	·	10µM*	·	·	·	?
CC(C)c1csc(CN2CCN(Cc3ccc(F)cc3)C(CCO)C2)n1 (stereo unspecified)	11%	-29%	8%	0	20%	-1%
CCC(c1ccccc1)C(CC)c1cc(O)c(O)c(O)c1 (stereo unspecified)	?	8.2µM*	·	-78*	?	16µM*
O=[N+]([O-])c1ccccc1Nc1cccnc1	-1%	?	-28%	-28	-12%	-21%
CN(C)c1ccc(C=O)c(Oc2ccccc2)c1	·	?	·	-11	·	-5%
CC(Oc1ccccc1)C(=O)Nc1nnc2n1CCS2 (stereo unspecified)	·	-4%	·	·	·	-15%
CCOC(=O)Cn1nc(N2CCN(c3ccc(F)cc3)CC2)ccc1=O	·	?	·	·	·	-15%
O=C(NC1CCCCC1)NC1CCCCC1	·	-13%	·	·	·	-21%
SMILES	SW480 rereplic	DT40 TDP1 no CPT	BCR signal inh	IL1B secr inh	MCF10A rereplic	DT40 TDP1 CPT
C/C(=N/NC(=O)OC(C)(C)C)c1ccco1	-8%	-3%	?	-3	-4%	5%
Cc1ccc2cccc(OCC(=O)Nc3cccc(S(=O)(=O)N4CCCC4)c3)c2n1	2%	16µM*	?	-71*	?	21µM*
COc1ccc(-c2nc(Cn3c(SCc4cccc(Cl)c4)nc4ccncc43)c(C)o2)cc1	·	?	·	·	·	23µM*
CNC(=O)/C(C#N)=C/c1c(N2CCN(c3cccc(Cl)c3)CC2)nc2c(C)cccn2c1=O	0%	12µM*	0%	-66*	2.9µM*	?
COc1cc(C(=O)OCCc2cc3ccccc3c(=O)o2)cc(OC)c1OC	8.2µM*	5.8µM*	-21%	56	15µM*	4.1µM*
COCCn1c(SCC(=O)Nc2cc(C)on2)nnc1C(C)C	8%	-1%	0%	4	-10%	9%
CSc1ncnc2c1ncn2CCCNCc1ccccn1	·	1%	·	13	·	4%
CC1CCC(C(C)C)C(OC(=O)CSc2nc(N)cc(=O)[nH]2)C1 (stereo unspecified)	0%	?	?	25	-1%	?
Cc1ccc(Sc2ccc(N3CCC(C(=O)Nc4ccc(Cl)cc4)CC3)nn2)cc1	·	18µM*	·	·	·	15µM*
CC(=O)Nc1ccccc1-c1nnn(CC(=O)Nc2ccc3c(c2)OCCO3)n1	-31%	?	-2%	29	14%	0%
CCc1ccccc1NC(=O)c1ccc(F)c(S(=O)(=O)N2CCN(c3ccccc3OC)CC2)c1	·	13µM*	7%	·	·	15µM*
O=C(O)c1cccnc1SC1CC(=O)N(c2ccc(OC(F)F)cc2)C1=O (stereo unspecified)	?	15µM*	?	-11	2%	?
[O-]C1=N[N+](=C(c2ccccc2)c2ccccc2)C1	4%	-1%	·	5	-2%	-10%
COc1ccc(S(=O)(=O)c2cn(C)c3cc(N4CCCC4)c(F)cc3c2=O)cc1	·	23µM*	·	·	·	?
CC1CCCN(CCOCCOc2ccc(Cl)cc2Br)C1 (stereo unspecified)	?	18µM*	?	?	23%	?
Cc1cc(=O)c(C(=O)NCCc2ccccn2)c2n1-c1ccccc1SC(c1cccs1)C2 (stereo unspecified)	·	-8%	·	·	·	-9%[9.04 µM]
Cc1ccc(NC(=S)NCCc2c[nH]c3ccccc23)c(C)c1	-24%	21µM*	12%	-26	5%	13µM*
Cc1ccc(S(=O)(=O)c2c(C)nn(C(C)(C)C)c2OC(=O)CC(C)C)cc1	21%	?	4%	19	1%	-21%
